High-throughput results from PubChem.
TNF death inh: TNF-alpha cell death inhibition in Jurkat FADD-/- cells | 220,000 compounds, 0.068% hits | activation (protection from cell death), % at 10 µM | Jurkat FADD-/- TNF necroptosis rescue, ATP luminescence, 24 h; 0 = TNF only, 100 = no-TNF cells | AID 463075;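 active = activation, meaning protection from cell death, of at least 50% relative to plate controls; inactive = activation below 50%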;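 also: necroptosis triggered by 40 ng/mL TNF-alpha added together with compound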
Hsp70 act: transcriptional activators of Hsp70 | HeLa Hsp70 promoter luciferase reporter, luminescence; scaled: vehicle 0, proteasome-inhibitor control 100% | activation, % at 10 µM | 200,000 compounds, 0.04% hits;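 active = activation above the mean across all tested compounds plus 3 SD, cutoff set per campaign, cut at about 5.5% in these data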;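 also: 100% = MG132 at 30 µM as the positive control and 0% = DMSO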
zVAD death inh: L929 zVAD cell death inhibition | L929 zVAD necroptosis rescue, ATP luminescence, 24 h; with zVAD 60 µM | 220,000 compounds, 0.38% hits | viability rescue, % at 10 µM;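 active = activation, scaled between plate controls, above about 75%, limit read from the data; inactive = activation under that limit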;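 also: 0% = zVAD with DMSO and 100% = DMSO alone without zVAD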
HSF1 activator: increases HSF-1 driven luciferase reporter signal; NIH3T3-HGL HSF-1 luciferase reporter, MG132, 8 h; 100% = twice DMSO control signal; activation, % at 9 µM; 300,000 compounds, 1.7% hits; AID 504408;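 active = mean replicate activation of at least 50% with a set share of replicates each reaching 50%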;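 also: 0% = median of the neutral control wells and 100% = twice that signal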
zVAD necrop conf: confirmed blocker of zVAD induced death in L929 cells | shares compounds with zVAD death inh | L929 zVAD-induced necroptosis rescue, ATP luminescence, 24 h | activation (protection from necroptosis), % at 10 µM | 760 compounds, 16% hits | AID 463117;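 active = mean protection from necroptosis of at least 50% over duplicate tests; inactive = mean protection below 50%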;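 also: 0% = cells with zVAD alone and 100% = vehicle cells without zVAD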
Numbers without * were called inactive; / = no result given. The list is not random: actives were taken first. Their share in the collection is about 1.9%.

SMILES	TNF death inh	Hsp70 act	zVAD death inh	HSF1 activator	zVAD necrop conf
COC(=O)c1cc(=O)n(-c2ccccc2)c(=Nc2ccccc2)s1	-13	0	/	41	/
O=C(Cn1nnc(-c2ccncc2)n1)Nc1ccc2c(c1)CCC2	1	0	81*	0	39
CN1CCN(CCCNC(=O)c2cc3c(=O)n(C)c4ccccc4c3s2)CC1	2	0	77*	2	24
Cn1nnnc1SCc1ccc(C(=O)Nc2nccs2)cc1	43	0	92*	1	88*
O=S(=O)(c1ccc(-c2csc(-c3cccnc3)n2)cc1)N1CCOCC1	12	0	85*	9	6
COC(=O)C1Cc2ccccc2CN1C(=O)CCl (centres undefined)	-3	0	10	-9	/
O=CC1=C(c2ccccc2)Oc2ccccc2O1	/	/	/	23	/
COc1ccc(/C=C/C(=O)c2ccc[nH]2)cc1OC	20	0	89*	62*	42
CCOc1ccc(C2C(C#N)=C(N)Oc3cc(C)n(CCN(C)C)c(=O)c32)cc1OCC (centres undefined)	-2	0	0	5	/
O=c1ccnc(SCn2nnc3ccccc3c2=O)[nH]1	-1	0	0	-10	/
CCOc1ccc(CCNC(=O)COC(=O)c2cccc(S(=O)(=O)N3CCCC3)c2)cc1OCC	/	/	/	-14	/
Cc1ccc(CC(=O)N2CCN(C(=O)c3ccco3)CC2)cc1	-1	0	2	17	/
c1ccc(C2CCC(N3CCN(c4ccccc4)CC3)CC2)cc1 (centres undefined)	/	/	/	10	/
Cc1cc2cc(C=C(C#N)C#N)c(Cl)nc2cc1C	-27	0	0	-10	/
CCOC(=O)c1c(-c2ccc(C)o2)csc1NC(=O)COC(=O)c1cccs1	-1	0	0	8	/
Cc1ccc(NC(=O)c2cccs2)cc1NC(=O)c1ccc(F)cc1	/	/	/	26	/
c1ccc2c3c([nH]c2c1)-c1[nH]ncc1CC3	95*	0	91*	2	93*
Cc1ccc(C(=O)CCC(=O)N2CCN(C(=O)c3ccco3)CC2)cc1	-1	0	76*	19	8
CCC(C)n1c(SCC(=O)NC(=O)c2cccn2C)nc2ccccc2c1=O (centres undefined)	4	1	1	13	/
CC(=O)OCn1ncc(N2CCOCC2)c(Br)c1=O	/	/	/	0	/
O=C(CSc1ncnc2ccccc12)Nc1ccc(N2CCOCC2)cc1	4	0	2	-12	/
CCc1nnc(NS(=O)(=O)c2ccc(N/C=C/C(=O)c3ccc(OC)cc3)cc2)s1	0	0	79*	11	2
CCc1ccc(C(=O)COC(=O)c2cc([N+](=O)[O-])ccc2N2CCOCC2)cc1	/	/	/	-14	/
COCCN(C(=O)COC(=O)C1CC1)c1c(N)n(Cc2ccccc2)c(=O)[nH]c1=O	/	/	/	-2	/
CC(=O)N(C)c1ccc(NC(=O)Nc2ccc(C)cc2)cc1	-1	0	77*	22	37
SMILES	TNF death inh	Hsp70 act	zVAD death inh	HSF1 activator	zVAD necrop conf
S=C(NCCC(c1ccccc1)c1ccccc1)Nc1ccccc1Cl	-6	0	0	4	/
COC(=O)c1c(C)[nH]c(O)c1C=Nc1ccc(C(C)C)cc1	-1	0	82*	24	4
CCCCNC(=O)Nc1nc2ccc(CC)cc2s1	8	0	78*	9	2
O=C1[C@H]2[C@@H](/C=C/c3ccccc3)N3C(=O)CN(Cc4ccccn4)C(=O)[C@@]3(Cc3ccccc3)[C@H]2C(=O)N1c1ccccc1	/	/	/	6	/
O=C(Nc1ccc(-c2csc(Nc3cccc(C(F)(F)F)c3)n2)cc1)c1ccccc1	8	/	83*	27	38
CN(C)S(=O)(=O)c1cccc(NC(=O)CCSc2ccc(Cl)cc2)c1	-3	0	77*	5	42
O=C(Nc1ccc(N2CCCCC2)cc1)C(Cl)c1ccccc1 (centres undefined)	13	0	77*	30	7
Clc1ccc(COn2ccnc2)cc1Cl	88*	0	88*	23	92*
COc1ccc(OCc2nnc(SCC(=O)Nc3ccccc3Cl)o2)cc1	/	/	/	7	/
O=C(COc1ncnc2scc(-c3ccc(Cl)cc3)c12)NCc1ccco1	0	0	1	-4	/
Cc1ccc(NC(=O)c2ccccc2)cc1-n1cnnn1	2	0	75*	18	6
COc1ccc(C(=O)/C=C/c2cccc(OCc3ccccc3)c2)cc1CSCC(=O)O	/	/	/	23	/
O=C(/C=C/c1ccc(Cl)cc1Cl)N(Cc1ccc(Cl)cc1)C1CCS(=O)(=O)C1 (centres undefined)	4	0	1	27	/
